{"source": "the supplement of paper PMC13380429"}
{"system": "Vero E6 infected with SARS-CoV-2", "assay": "morphology score (similarity to uninfected cells); higher = more like uninfected cells", "settings": "24 h"}
{"molecule": "N[C@@H](C(=O)N[C@@H]1C(=O)N2C(C(=O)O)=C(Cl)CS[C@H]12)c1ccccc1", "note": "[cefaclor] (10 µM)", "morphology score": 0.0453}
{"molecule": "CC(C)n1nc(C#Cc2ccccc2)c2c(N)ncnc21", "note": "(10 µM)", "morphology score": 0.471}
{"molecule": "COc1ccc2c3c1O[C@H]1C[C@@H](O)C=C[C@@]31CCN(C)C2", "note": "[galantamine] (10 µM)", "morphology score": 0.113}
{"molecule": "Cn1ncc(Cl)c1-c1cc(C(=O)N[C@H](CN)Cc2cccc(F)c2)sc1Cl", "note": "(10 µM)", "morphology score": 0.197}
{"molecule": "CNC(=O)N(C)N=O", "note": "[nitrosodimethylurea] (10 µM)", "morphology score": 0.0639}
{"molecule": "CCc1c2c(nc3ccc(O)cc13)-c1cc3c(c(=O)n1C2)COC(=O)[C@]3(O)CC", "note": "(0.833333 µM)", "morphology score": -0.131}
{"molecule": "CCCCOC(=O)c1ccc(N)cc1", "note": "[butamben] (10 µM)", "morphology score": 0.102}
{"molecule": "C[C@@]1(CO)[C@H](O)CC[C@@]2(C)[C@H]1CC[C@H]1C[C@@H]3C[C@@]12CC[C@]3(O)CO", "note": "[aphidicolin] (0.833333 µM)", "morphology score": -0.0875}
{"molecule": "COc1c(Nc2ccc(S(C)(=O)=O)nc2C)ncnc1OC1CCN(C(=O)OC(C)C)CC1", "note": "(10 µM)", "morphology score": -0.00778}
{"molecule": "COC(=O)N/N=C/c1c[n+]([O-])c2ccccc2[n+]1[O-]", "note": "[carbadox] (10 µM)", "morphology score": 0.227}
{"molecule": "CCc1c(C(=O)NCCc2ccc(N3CCCCC3)cc2)[nH]c2ccc(Cl)cc12", "note": "(10 µM)", "morphology score": -0.0889}
{"molecule": "CCN(CC)CCOC(=O)C(c1ccccc1)c1ccccc1", "note": "[adiphenine] (10 µM)", "morphology score": -0.106}
{"molecule": "CC[C@H]1[C@@H](O)[C@@H]2[C@H](CC[C@]3(C)[C@@H]([C@H](C)CCOS(=O)(=O)O)CC[C@@H]23)[C@@]2(C)CC[C@@H](O)C[C@@H]12", "note": "(10 µM)", "morphology score": -0.0685}
{"molecule": "CCN(CC)CC(=O)Nc1c(C)cccc1C", "note": "[lidocaine] (10 µM)", "morphology score": 0.0603}
{"molecule": "OC[C@H]1OC(O)[C@H](O)[C@@H](O)[C@@H]1O", "note": "(stereo not given in full) [dextrose] (10 µM)", "morphology score": -0.00495}
{"molecule": "O=C(c1ccc(F)cc1)N1CCC[C@H](c2nc(-c3ccc(F)cc3)no2)C1", "note": "(10 µM)", "morphology score": 0.242}
{"molecule": "O=[N+]([O-])c1cn2c(n1)OC[C@@H](OCc1ccc(OC(F)(F)F)cc1)C2", "note": "[pretomanid] (10 µM)", "morphology score": 0.0902}
{"molecule": "C[C@H](O)[C@H](O)[C@H]1CNc2nc(N)[nH]c(=O)c2N1", "note": "[sapropterin] (10 µM)", "morphology score": -0.0335}
{"molecule": "NC1CCN(c2c(F)cc3c(=O)c(C(=O)O)cn(C4CC4)c3c2Cl)C1", "note": "(stereo not given) [clinafloxacin] (10 µM)", "morphology score": 0.187}
{"molecule": "CC(C)NCC(O)COc1cccc2ccccc12", "note": "(stereo not given) [propranolol] (10 µM)", "morphology score": 0.148}
{"molecule": "N.N.[Cl][Pt][Cl]", "note": "[cisplatin] (10 µM)", "morphology score": 0.0556}
{"molecule": "O=C(/C=C/c1ccc(O)c(O)c1)O[C@@H]1C[C@](O)(C(=O)O)C[C@@H](O)[C@H]1O", "note": "[chlorogenic-acid] (10 µM)", "morphology score": 0.0432}
{"molecule": "Cc1cc(-c2cc(OC(=O)c3ccccc3)ccc2Cl)cc2nnc(Nc3ccc(OCCN4CCCC4)cc3)nc12", "note": "(10 µM)", "morphology score": -0.0439}
{"molecule": "O=Nc1c(-c2c(O)[nH]c3cc(Br)ccc23)[nH]c2ccccc12", "note": "[GSK-3-inhibitor-IX] (0.833333 µM)", "morphology score": -0.0517}
{"molecule": "Cc1c(I)c(=O)n(-c2ccccc2)n1C", "note": "[iodoantipyrine] (10 µM)", "morphology score": 0.0311}
{"molecule": "COc1cc2nc(N3CCCN(C)CC3)nc(NC3CCN(Cc4ccccc4)CC3)c2cc1OC", "note": "(0.833333 µM)", "morphology score": 0.456}
{"molecule": "O=C(O)C1=CO[C@@H](O[C@@H]2O[C@H](CO)[C@@H](O)[C@H](O)[C@H]2O)[C@@H]2C(CO)=CC[C@H]12", "note": "[Geniposidic acid] (10 µM)", "morphology score": -0.163}
{"molecule": "NC1CCN(c2cccc(Cl)n2)CC1", "note": "(10 µM)", "morphology score": -0.122}
{"molecule": "C=CC(=O)N1CCC[C@@H](n2nc(-c3ccc(Oc4ccccc4)cc3)c3c(N)ncnc32)C1", "note": "[ibrutinib] (10 µM)", "morphology score": 0.197}
{"molecule": "CN(C)CC/C=C1/c2ccccc2Sc2ccc(Cl)cc21", "note": "[chlorprothixene] (10 µM)", "morphology score": 0.434}
{"molecule": "CCN(CC)C(=S)S", "note": "[ditiocarb-sodium-trihydrate] (10 µM)", "morphology score": 0.761}
{"molecule": "CN1CCOC(c2ccccc2)c2ccccc2C1", "note": "(stereo not given) [nefopam] (10 µM)", "morphology score": 0.0314}
{"molecule": "CC(=O)N1CCN(CCOc2ccc(C3CCN(C4=Nn5c(nnc5C(F)(F)F)CC4)CC3)cc2)CC1", "note": "(0.833333 µM)", "morphology score": 0.0218}
{"molecule": "COc1cc(C#N)ccc1S(=O)(=O)Nc1ccc2c(c1)cc(C)c(=O)n2C", "note": "(10 µM)", "morphology score": 0.0143}
{"molecule": "C[C@@H]1CN(CC(=O)Nc2ccc3c(c2)Cc2cccc(-c4cc(=O)cc(N5CCOCC5)o4)c2S3)C[C@H](C)O1", "note": "(10 µM)", "morphology score": 0.618}
{"molecule": "NC(N)=Nc1nc(CSCC/C(N)=N/S(N)(=O)=O)cs1", "note": "[Famotidine] (10 µM)", "morphology score": -0.0119}
{"molecule": "C[C@@H](NC(=O)[C@@H](N)Cc1ccc(O)cc1)C(=O)NCC(=O)N(C)[C@@H](Cc1ccccc1)C(=O)N[C@H](CO)CC[S+](C)[O-]", "note": "(stereo not given in full) (10 µM)", "morphology score": 0.111}
{"molecule": "CN(C)CCOC(=O)C(c1ccccc1)C1(O)CCCC1", "note": "(stereo not given) [cyclopentolate] (10 µM)", "morphology score": 0.178}
{"molecule": "CC1(COc2ccc3c(c2)ncn3-c2ccc3cccc(N4CCC(N)CC4)c3n2)COC1", "note": "[crenolanib] (0.833333 µM)", "morphology score": -0.0592}
{"molecule": "Cn1nnc2c(C(N)=O)ncn2c1=O", "note": "[temozolomide] (10 µM)", "morphology score": -0.0949}
